# HT1080-NT tox = kills 2HG-producing HT-1080-NT fibrosarcoma cells; HT-1080-NT fibrosarcoma viability, CellTiter-Glo ATP luminescence, 48 h; 360,000 compounds, 1.6% hits; Potency, µM (titrated, usually from 46.1 µM), for inactives: at the highest dose activity, negative = less viability, hits mostly cytotoxic; AID 686970;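 also: NT is the 2HG producing partner of a matched IDH1 knockdown line; 0% = DMSO-treated cells and -100% = media-only wells without cells; nearly all actives have a fitted effect of over 55% in size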
#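 HT-1080-NT; 750 cells/well; 5% FBS RPMI; 48 h compound, 37 degrees C; CellTiter-Glo luminescence; curve fitting and curve-class assignment.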
# DT40 TDP1 no CPT = qHTS for Inhibitors of human tyrosyl-DNA phosphodiesterase 1 (TDP1): qHTS in cells in absence of CPT | DT40 Tdp1-/- hTDP1 cells, no CPT, ATP luminescence, 48 h | Potency, µM (top dose mostly 46.2 µM), for inactives: top-dose activity change, negative = growth inhibition, most hits filed as inhibitors | 420,000 compounds, 15% hits; also: % is scaled to controls: 0 for no effect and ±100 for the full control effect; nearly all actives have a fitted effect of over 55% in size
#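 Chicken DT40 Tdp1-/- cells complemented with human TDP1, screened without camptothecin (DMSO vehicle only), 400 cells/well. Compounds pin-transferred, cells incubated at 37 °C for at least 48 hr. Growth read as ATP-dependent luminescence (CellTiter-Glo, 30 min at RT).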
# TDP1 cell CPT = DT40-hTDP1 cell growth loss with CPT | 420,000 compounds, 12% hits | Potency, µM (doses to about 46.2 µM), inactives show at the highest dose activity change, negative = growth inhibition, usual class: inhibitors | chicken DT40 Tdp1-/-;hTDP1 cells + 20 nM CPT, ATP luminescence, 48 h | AID 686979; also: % is scaled to controls: 0 for no effect and ±100 for the full control effect; nearly all actives have a fitted effect of over 55% in size
#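 Chicken DT40 Tdp1-/- cells stably complemented with human TDP1 were seeded at 400 cells/well in medium containing 20 nM camptothecin, exposed to pin-transferred compounds, and grown at 37 °C for at least 48 hr. Viability was read as ATP luminescence.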
# HT1080 IDH1KD tx = kills HT-1080 cells with IDH1 knockdown; 360,000 compounds, 2% hits; HT-1080 IDH1 knockdown viability, ATP luminescence, 48 h; AID 686971; Potency, µM (top dose mostly 46.1 µM), inactives show at the highest dose activity, negative = toxicity, usual class: cytotoxic;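 also: 0% = DMSO wells and -100% = cell-free medium wells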
#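 Viability of IDH1-knockdown HT-1080 fibrosarcoma cells was assessed by CellTiter-Glo after 48 h at 37 °C with titrated compound; concentration-effect curves were classified by fit quality and response size.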
# HepG2 tox-1 = kills HepG2 cells in TGF-b inhibitor counter-screen | HepG2 CAGA-GFP viability, ATP luminescence, 18 h | Potency, µM (highest dose often 46.1 µM), without a hit: at the highest dose activity change, negative = cytotoxicity, hits mostly cytotoxic | 410,000 compounds, 0.76% hits | AID 588856
#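 CellTiter-Glo luminescence gave cytotoxicity after 18 hours at 37 degrees C. The cells were HepG2 CAGA-GFP in 1% FBS DMEM, stimulated with 500 pg/mL TGF-beta after compound addition. %Activity was normalised to no-cell wells (complete cell-killing) and DMSO (no toxicity), and curves were fitted and classified.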
# TGFb SMAD3 inh = inhibitors of TGF-b signaling | HepG2 CAGA-GFP TGF-b/SMAD3 reporter, GFP fluorescence, 18 h; TGF-beta stimulated, 500 pg/mL final | Potency, µM (highest dose often 46.1 µM), inactives show top-dose activity, negative = inhibition, hits mostly inhibitors | 410,000 compounds, 1.2% hits | AID 588855; also: % is scaled to controls: 0 for no effect and ±100 for the full control effect; nearly all actives have a fitted effect of over 65% in size
#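 Inhibition was scored as loss of TGF-beta-induced (500 pg/mL final, 18 hours, 37 degrees C) GFP in HEPG2 cells carrying a CAGA-GFP reporter, in DMEM with 1% FBS. Well GFP was summed per cell; Activity was normalised to unstimulated and stimulated DMSO wells, then concentration-response fitting.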
# TGFb confirm = confirmation of TGF-b signaling inhibitors in HepG2 reporter cells; shares compounds with TGFb SMAD3 inh; HepG2 CAGA-GFP TGF-b reporter, GFP fluorescence, 18 h; cells stimulated with TGF-beta, 500 pg/mL; Potency, µM (titrated, usually from 46.1 µM), without a hit: top-dose activity, negative = inhibition, usual class: inhibitors; 1,600 compounds, 63% hits; AID 720534; also: % is scaled to controls: 0 for no effect and ±100 for the full control effect; nearly all actives have a fitted effect of over 65% in size
# HepG2 tox-2 = counter-screen for TGF-b inhibitors: cytotoxicity in HepG2 cells; 1,600 compounds, 27% hits; HepG2 CAGA-GFP viability, ATP luminescence, 18 h; cells stimulated with TGF-beta, 500 pg/mL; AID 720535; Potency, µM (doses to about 46.1 µM), for inactives: top-dose activity, negative = cytotoxicity, most hits filed as inhibitors; shares compounds with TGFb SMAD3 inh; also: % is scaled to controls: 0 for no effect and ±100 for the full control effect; nearly all actives have a fitted effect of over 70% in size
# CCL64 TGFb inh = blocks TGF-b signaling in CCL64 reporter cells | Potency, µM (doses to about 46.1 µM), for the others: at the highest dose activity, negative = inhibition, most hits filed as inhibitors | shares compounds with TGFb SMAD3 inh | CCL64 CAGA-GFP reporter, TGF-b stimulated, GFP fluorescence, 18 h | 1,600 compounds, 41% hits; also: nearly all actives have a fitted effect of over 65% in size
# COP TGFb inh = validation of TGF-b inhibitors in HepG2 COP promoter reporter; HepG2 COP-GFP TGF-b reporter, GFP fluorescence, 18 h; cells stimulated by added recombinant TGF-beta; 1,600 compounds, 3% hits; Potency, µM (highest dose often 46.1 µM), without a hit: at the top dose activity, negative = inhibition, actives largely listed as inhibitors; shares compounds with TGFb SMAD3 inh; also: nearly all actives have a fitted effect of over 70% in size
# * marks the source's active call; other numbers are inactive results; ? = inconclusive; . = no result given; [ ] = dose if it differs, or a comment. Compounds with a hit are over-represented: about 17% of the library has one in this group of screens. Calls follow the shape of the dose curve; as a rule, active = well fitted curve in the direction sought with a large enough effect; inconclusive = small, poorly fitted or top-dose-only effect, or another doubt; inactive = no such curve, though single readings can be large; an effect the other way counts as inactive or inconclusive. Potency is read from the fitted curve at half-maximal effect.
SMILES,HT1080-NT tox,DT40 TDP1 no CPT,TDP1 cell CPT,HT1080 IDH1KD tx,HepG2 tox-1,TGFb SMAD3 inh,others
COc1ccc(C)cc1NC(=O)C1CCN(S(=O)(=O)c2ccc3[nH]c(=O)oc3c2)CC1,.,-1%,2%,.,-34%,-8%,
CN1C(=O)/C(=C\c2ccc(N3CCCCCC3)cc2)C(=O)NC1=S,15%,?,?,8%,-20%,-11%,
N#Cc1cn(C2OC(CO)C(O)C2O)c2ncnc(N)c12 (configuration not stated),?,0.015µM*,0.015µM*,0.21µM*,-36%,0.1µM*,TGFb confirm=0.23µM*;HepG2 tox-2=0.15µM*;CCL64 TGFb inh=0.1µM*;COP TGFb inh=12%
COc1cc2cc(C(=O)N3CC(COS(C)(=O)=O)c4ccc(O)cc43)[nH]c2c(OC)c1OC (configuration not stated),2.9µM*,-104%,-102%,0.13µM*,-92%,0.089µM*,TGFb confirm=0.0058µM*;HepG2 tox-2=0.033µM*;CCL64 TGFb inh=0.0058µM*;COP TGFb inh=42%
O=C1NCN(c2ccccc2)C12CCN(C(CCc1ccccc1)c1nnnn1-c1ccc3c(c1)OCCO3)CC2 (configuration not stated),?,-113%,?,-29%,4%,13µM*,TGFb confirm=?;HepG2 tox-2=-7%;CCL64 TGFb inh=4.1µM*;COP TGFb inh=6%
C=CCN1C(=O)C2(C(C(=O)OCC)=C(N)Oc3ccccc32)c2c1c1ccccc1oc2=O (configuration not stated),-15%,-13%,2%,1%,-11%,22%,
Cc1c(OC(=O)N(C)C)ccc2c1O/C(=C\c1ccco1)C2=O,11%,?,?,14%,0%,2%,
CN1CCN(c2ccc([N+](=O)[O-])c3no[n+]([O-])c23)CC1,2.9µM*,0.16µM*,0.18µM*,4.6µM*,8.9µM*,3.2µM*,TGFb confirm=4.1µM*;HepG2 tox-2=5.2µM*;CCL64 TGFb inh=3.3µM*;COP TGFb inh=?
CCC(c1nnnn1C(C)(C)C)N1CCC2(CC1)C(=O)NCN2c1ccccc1 (configuration not stated),26%,?,-28%,15%,5%,?,
CC1CC(C)(O)CC(C(O)CC2CC(=O)NC(=O)C2)C1=O (configuration not stated),?,0.18µM*,0.18µM*,0.16µM*,-3%,0.32µM*,TGFb confirm=0.13µM*;HepG2 tox-2=?;CCL64 TGFb inh=0.26µM*;COP TGFb inh=35%
Cc1ccccc1C(=O)N1Cc2ccccc2-n2nncc2C1,-2%,?,?,5%,-3%,-2%,
CC[C@@]1(O)C(=O)OCc2c1cc1n(c2=O)Cc2cc3c(N)cccc3nc2-1,2.1µM*,0.13µM*,0.16µM*,1.3µM*,-5%,0.56µM*,TGFb confirm=1.2µM*;HepG2 tox-2=0.41µM*;CCL64 TGFb inh=-17%;COP TGFb inh=-1%
COC(=O)CSC1=NN1c1cc(C)nc(N)n1,-5%,10%,26%,1%,-23%,-11%,
O=c1c2ccccc2nc(/C=C/c2ccccc2F)n1-c1cccc(O)c1,.,?,?,.,-10%,-10%,
CNC(=O)c1cccn(Cc2cccc(C(F)(F)F)c2)c1=O,10%,?,-8%,-13%,-19%,0%,
CCN(CCCl)c1cc(CN(C)C)cc(NC(=O)c2ccc(C(=O)Nc3cc(CN(C)C)cc(N(CC)CCCl)c3)cc2)c1,7.3µM*,0.18µM*,0.18µM*,2.9µM*,-104%,4µM*,TGFb confirm=1µM*;HepG2 tox-2=1µM*;CCL64 TGFb inh=1µM*;COP TGFb inh=?
COc1ccc(CCNc2nccn(-c3ccc(C)c(C)c3)c2=O)cc1OC,.,13µM*,15µM*,.,-21%,?,
C/C=C1/C[C@@H](C)[C@](O)(CO)C(=O)OCC2=CCN3CC[C@@H](OC1=O)[C@@H]23,13%,?,?,-7%,-2%,-7%,
COC(=O)C1=C(c2ccc(F)cc2OCc2ccccc2)C[C@@H]2CC[C@H]1N2C(=O)N1CCOCC1,0%,7.3µM*,8.2µM*,1%,-8%,?,
Cc1cc(C)c(S(=O)(=O)NCC2CCC(C(=O)N3CCC4(CC3)OCCO4)CC2)c(C)c1 (configuration not stated),8%,-28%,-15%,12%,-11%,-16%,
NC(=O)c1cn(C2OC(CO)C(O)C2O)c2ncnc(N)c12 (configuration not stated),0.33µM*,0.016µM*,0.0082µM*,0.12µM*,-47%,0.11µM*,TGFb confirm=0.092µM*;HepG2 tox-2=0.065µM*;CCL64 TGFb inh=0.23µM*;COP TGFb inh=-12%
CC12CCC(O)CC1CCC1C2CCC2(C)C(C3=CC(=O)OC3)CCC12O (configuration not stated),1.5µM*,?,?,1.2µM*,-33%,4µM*,TGFb confirm=16µM*;HepG2 tox-2=2.6µM*;CCL64 TGFb inh=1.3µM*;COP TGFb inh=56%
CS(=O)(=O)Nc1ccccc1C(=O)Nc1cc(Cl)cc(Cl)c1,?,18µM*,18µM*,11µM*,-26%,7.1µM*,TGFb confirm=7.3µM*;HepG2 tox-2=?;CCL64 TGFb inh=8.2µM*;COP TGFb inh=57%
O=[N+]([O-])c1ccc(N2CCCC2)c(F)c1Br,1%,23µM*,13µM*,0%,1%,-15%,
O=S1(=O)OCCC(c2ccccc2)N1Cc1ccccc1 (configuration not stated),15%,-22%,?,8%,5%,-3%,
COc1ccc(CC2C(=O)NC(C)C(=O)N(C)C3C(=O)N(C)C(Cc4ccc(O)c(c4)Oc4ccc(cc4)C3O)C(=O)NC(C)C(=O)NC(C)C(=O)N2C)cc1 (configuration not stated),0.46µM*,0.021µM*,0.016µM*,0.073µM*,-20%,-116%,TGFb confirm=0.0065µM*;HepG2 tox-2=1.6µM*;CCL64 TGFb inh=0.012µM*;COP TGFb inh=5%
COc1ccc(OCC(=O)N2CCN(CCc3ccncc3)CC2)cc1,.,-2%,-6%,.,10%,-9%,
CCC1CN2CCc3cc(OC)c(OC)cc3C2CC1CC1NCCc2c1[nH]c1ccc(O)cc21 (configuration not stated),0.41µM*,0.082µM*,0.15µM*,0.18µM*,-9%,0.089µM*,TGFb confirm=0.018µM*;HepG2 tox-2=1µM*;CCL64 TGFb inh=0.037µM*;COP TGFb inh=52%
CNc1ccc2oc(C[C@H]3O[C@@]4(CC[C@H]3C)O[C@H]([C@H](C)C(=O)c3ccc[nH]3)[C@H](C)C[C@H]4C)nc2c1C(=O)O,1.5µM*,0.18µM*,0.026µM*,2.1µM*,7.1µM*,5µM*,TGFb confirm=2.1µM*;HepG2 tox-2=1.5µM*;CCL64 TGFb inh=1µM*;COP TGFb inh=6.5µM*
